Assay outcomes deposited in PubChem by National Center for Advancing Translational Sciences (NCATS).
A selection: hits, their analogues and other compounds. The true share with any hit is near 10%.
ALDH1A1 inh = blocks purified human ALDH1A1 activity. Potency, µM (titrated, usually from 75.3 µM), for the others: at the top dose activity, negative = inhibition, usual class: inhibitors. hit rate 7.3% among 220,000. Purified ALDH1A1, NADH fluorescence, propionaldehyde substrate. P00352;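 further: potency means the concentration at half of the fitted maximal effect; plate controls were no enzyme wells and a reference inhibitor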
Target sequence (P00352 whole entry, looked up): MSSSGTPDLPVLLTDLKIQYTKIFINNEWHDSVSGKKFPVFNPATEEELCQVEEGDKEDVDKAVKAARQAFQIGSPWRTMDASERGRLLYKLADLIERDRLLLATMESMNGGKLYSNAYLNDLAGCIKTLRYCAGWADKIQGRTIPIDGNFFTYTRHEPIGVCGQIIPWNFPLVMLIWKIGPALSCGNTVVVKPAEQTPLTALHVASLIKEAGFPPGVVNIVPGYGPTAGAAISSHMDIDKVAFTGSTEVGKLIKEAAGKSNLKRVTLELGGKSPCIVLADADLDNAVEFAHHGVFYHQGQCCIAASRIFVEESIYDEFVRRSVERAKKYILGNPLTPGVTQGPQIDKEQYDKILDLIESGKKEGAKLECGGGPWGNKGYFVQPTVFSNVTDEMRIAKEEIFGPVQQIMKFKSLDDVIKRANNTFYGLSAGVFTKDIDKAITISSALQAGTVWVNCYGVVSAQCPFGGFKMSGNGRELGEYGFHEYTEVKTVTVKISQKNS
PNC assembly inh = inhibitors of perinucleolar compartment assembly; PC3M PTB-GFP, PNC prevalence imaging, 16 h; active compounds read low; activity change (PNC), negative = inhibition, % at 10 µM; hit rate 3.1% among 140,000;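 active means readout at or below -70, meaning at least 70% loss of cells showing the perinucleolar compartment, a nuclear body marking cancer cells; inconclusive means readout between -30 and a set limit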;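 further: plate controls were DMSO wells for no effect and camptothecin positive control wells for full effect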
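PC3M cells stably expressing PTB-GFP, 750–1000 cells/well, treated 16 h at 37 °C with compound (23 nl of library stock), in duplicate. After paraformaldehyde fixation and Hoechst stain, imaged at 20x; PNC prevalence scored by image analysis.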
LMNA splice mod = LMNA splicing modulation; HeLa LMNA splicing GFP/RFP minigene ratio, 48 h; Potency, µM (doses to about 46.1 µM), for the others: at the highest dose ratio change, negative = inhibition, most hits filed as inhibitors; hit rate 0.01% among 200,000; AID 1487; active means well fitted inhibition curve with a large enough effect in the signal ratio, with a control signal flat, not every such curve was filed as active; inconclusive means small, poorly fitted or top-dose-only effect, or effect the other way, or a change in a side signal; the % refers to the signal ratio; further: potency means the concentration at half of the fitted maximal effect
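S3 HeLa cells stably expressing lamin A-EGFP splicing minigene plus DsRed2, 600 cells/well, 48 h compound exposure at 37C. Laser-scanning cytometry; analysed as GFP (500-530 nm)/RFP (575-640 nm) total intensity ratio; 0.5% DMSO vehicle.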
HPGD inh = inhibitors of human 15-hydroxyprostaglandin dehydrogenase (HPGD); hit rate 4.3% among 150,000; purified HPGD, NADH fluorescence kinetic, PGE2 substrate; AID 894; Potency, µM, without a hit: top-dose activity change, negative = inhibition, actives largely listed as inhibitors; further: potency means the concentration at half of the fitted maximal effect
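20 nM HPGD preincubated 15 min at room temperature with compound in 50 mM Tris-HCl pH 8, 0.01% Tween 20. Started with 1 mM NAD+ and 30 uM prostaglandin E2; NADH fluorescence (360/450 nm) read 5 times over 30-s intervals, last minus first.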
ALOX12 inhib = inhibitors of human 12-lipoxygenase (ALOX12) | Potency, µM (top dose mostly 57.1 µM), for inactives: top-dose activity change, negative = inhibition, usual class: inhibitors | hit rate 0.12% among 150,000 | purified 12-hLO, xylenol orange hydroperoxide absorbance | P18054; active means well fitted inhibition curve with a large enough effect; inconclusive means small, poorly fitted or top-dose-only effect; further: potency means the concentration at half of the fitted maximal effect; nearly all actives have a fitted effect of over 55% in size
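Xylenol orange chromogenic assay: hydroperoxide from 12hLO oxidises Fe(II), giving red-shifted Fe(III)-XO absorbance. Conditions: 150 nM enzyme, 40 uM arachidonic acid, 25 mM Hepes pH 7.0, 0.01% Triton X-100, 30 min, room temperature.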
An asterisk follows results filed as active; [ ] = remark or other dose. Unless noted, the call rests on the fitted dose curve; in most records, active means well fitted inhibition curve with a large enough effect (not every such curve was filed as active); inconclusive means small, poorly fitted or top-dose-only effect, or another doubt; inactive means no such curve, though single readings can be large or run the other way. Unless noted, on the % scale 0 is the no-effect control and ±100 the full control effect.

`O=C(OCC(=O)N1CCN(S(=O)(=O)c2ccc(Cl)cc2)CC1)c1ccc([N+](=O)[O-])o1` gave ALDH1A1 inh 25µM* and LMNA splice mod -20%[46 µM].
For CC1(C)CN=c2s/c(=C\c3ccc(Cl)cc3)c(=O)n2C1 the results were ALDH1A1 inh 2.2µM*.
For CC(C)(C)OC(=O)NCCc1nnc(SCc2ccc(Cl)cc2Cl)o1 the results were ALDH1A1 inh inconclusive, PNC assembly inh inconclusive, LMNA splice mod -8%, HPGD inh inconclusive and ALOX12 inhib -4%.
Screening COc1ccc(-n2ncc(C(=O)NCCN3CCOCC3)c2C2CCN(C(=O)OC(C)(C)C)CC2)cc1 returned LMNA splice mod -7%[46 µM].
CC1(C)CC(=O)C(C=Nc2cccnc2)=C(O)C1 was read as ALDH1A1 inh 7.9µM*, PNC assembly inh -4, LMNA splice mod 15%, HPGD inh -5% and ALOX12 inhib -7%.
`CC(C)Cn1cc(C(=O)NCc2cccs2)c2c3ccccc3n(C)c2c1=O` gave ALDH1A1 inh 1µM*, PNC assembly inh -6, LMNA splice mod 0% and ALOX12 inhib -6%.
For Cc1c(NC(=O)c2ccc(COc3ccc4ccccc4c3)o2)c(=O)n(-c2ccccc2)n1C the results were ALDH1A1 inh inconclusive, PNC assembly inh 42, LMNA splice mod inconclusive, HPGD inh 35µM* and ALOX12 inhib 1%.
`COc1ccc(OC)c(NC(=O)CSc2ncccc2C(=O)O)c1` gave ALDH1A1 inh inconclusive, PNC assembly inh inconclusive, LMNA splice mod 13%, HPGD inh 13µM* and ALOX12 inhib -1%.
Screening O/N=C(\c1ccc(Cl)cc1Cl)c1ncc(C(F)(F)F)cc1Cl returned ALDH1A1 inh inconclusive, PNC assembly inh 17, LMNA splice mod inconclusive, HPGD inh 25µM* and ALOX12 inhib -14%.
Screening CCOC(=O)c1c(-c2ccco2)csc1NC(=O)CSc1nnc(N)s1 returned ALDH1A1 inh inconclusive, PNC assembly inh 51, LMNA splice mod -1%, HPGD inh -18% and ALOX12 inhib -8%.
`COc1ccc2[nH]cc(CCNc3ncncc3-c3c(C)noc3C)c2c1` gave ALDH1A1 inh 2% and LMNA splice mod -13%.
Screening O=[N+]([O-])c1ccc(NC(=S)N2CCc3ccccc3C2)cc1 returned ALDH1A1 inh inconclusive, PNC assembly inh 29, LMNA splice mod inconclusive, HPGD inh -6% and ALOX12 inhib 3%.
For Cc1c(-c2ccccc2)c(=O)oc2c(CN3CCN(C)CC3)c(O)ccc12 the results were LMNA splice mod -6%[46 µM].
COc1ccc(Nc2nc(C)c(-c3ccccc3)s2)cc1 was read as ALDH1A1 inh 25µM*, PNC assembly inh -25, LMNA splice mod -9%, HPGD inh 20µM* and ALOX12 inhib -4%.
`CCCCN(C)CCC(=O)Nc1ccc2c(c1)CCC2` gave ALDH1A1 inh 14% and LMNA splice mod inconclusive.
For Cc1ccc(NC(=O)CN(C)C(=S)NC2CC2)cc1 the results were ALDH1A1 inh 5% and LMNA splice mod inconclusive.
COc1cccc(C2C(C(=O)c3sc(C)nc3C)=C(O)C(=O)N2CCN2CCOCC2)c1 (configuration not stated) was read as ALDH1A1 inh 20µM*, PNC assembly inh 22, LMNA splice mod 2%, HPGD inh -22% and ALOX12 inhib -9%.
For Cc1nn(-c2cccc(Cl)c2)c2c1C(c1cccnc1)C(C#N)=C(N)O2 (configuration not stated) the results were ALDH1A1 inh 7.9µM*, PNC assembly inh -4, LMNA splice mod inconclusive, HPGD inh -20% and ALOX12 inhib -15%.
For O=C(/C=C/c1ccccc1)N1CCCC1CO (configuration not stated) the results were ALDH1A1 inh -1%[13.5 µM].
`COc1ccc(CN(C)C2CCCCC2)cc1` gave ALDH1A1 inh 0%, PNC assembly inh 13, LMNA splice mod 3%, HPGD inh -11% and ALOX12 inhib -5%.
For CCCCCOC(=O)c1ccc(OC(=O)c2cncc(Br)c2)cc1 the results were ALDH1A1 inh 4%, PNC assembly inh 34, LMNA splice mod 8%, HPGD inh -17% and ALOX12 inhib 4%.
Screening FC(F)(F)c1ccccc1-c1cncnc1NCc1cccnc1 returned ALDH1A1 inh 8% and LMNA splice mod -13%.
Screening Cc1cc(C)n2cc(CSCc3ccccc3)nc2n1 returned ALDH1A1 inh inconclusive, PNC assembly inh -89*, LMNA splice mod -18%, HPGD inh inconclusive and ALOX12 inhib 6%.
`COC(=O)CCC(=O)N1CCCC(CNS(=O)(=O)c2ccc(OC)cc2)C1` (configuration not stated) gave ALDH1A1 inh 8.9µM* and LMNA splice mod 0%[46 µM].
O=C(NC1CCCc2ccccc21)C1CCN(S(=O)(=O)c2ccccc2F)CC1 (configuration not stated) was read as ALDH1A1 inh inconclusive, PNC assembly inh 32, LMNA splice mod -16%, HPGD inh -13% and ALOX12 inhib -1%.
Screening CCOC(=O)c1[nH]c2ccc(OC)cc2c1NC(=S)N1CCN(c2ccccc2)CC1 returned ALDH1A1 inh 25µM*, PNC assembly inh -22, LMNA splice mod -14%, HPGD inh -18% and ALOX12 inhib -3%.
O=C1N(Cc2cccnc2)C[C@@H]2C[C@@H](c3ccc4nsnc4c3)N3CCC[C@@]123 was read as ALDH1A1 inh -5%.
Screening Cn1ncc(Cl)c1C(=O)Nc1sc2c(c1C(N)=O)CCC2 returned ALDH1A1 inh inconclusive, PNC assembly inh 11, LMNA splice mod inconclusive, HPGD inh inconclusive and ALOX12 inhib -1%.
For COC1=C(N)C(=O)c2nc(-c3nc(C(=O)O)c(C)c(-c4ccc(OC)c(OC)c4O)c3N)ccc2C1=O the results were ALDH1A1 inh -9%, PNC assembly inh -115*, LMNA splice mod inconclusive, HPGD inh -14% and ALOX12 inhib -5%.
O=C(COc1ccc(F)cc1)Nc1ccccc1C(=O)OCc1cc(=O)n2ccsc2n1 was read as LMNA splice mod 1%[46 µM].
For CCOc1cc(C2NC(=O)NC(O)(C(F)(F)F)C2C(=O)c2ccc(OC)cc2)ccc1O (configuration not stated) the results were ALDH1A1 inh 5.6µM*, PNC assembly inh -1, LMNA splice mod 7%, HPGD inh -12% and ALOX12 inhib -16%.
`O=C(Nc1ccc(NC(=O)c2ccco2)nc1)c1cccnc1` gave ALDH1A1 inh 4%, PNC assembly inh -100*, LMNA splice mod -10%, HPGD inh -12% and ALOX12 inhib 2%.
Screening Oc1ccccc1C1=Nc2ccccc2N=C(c2ccco2)C1 returned ALDH1A1 inh -2%, PNC assembly inh -11, LMNA splice mod -8%, HPGD inh -12% and ALOX12 inhib 0%.
Cn1cc([C@@H]2C[C@H]3CN(Cc4cccc(Cl)c4)C(=O)[C@]34CCCN24)c2ccccc21 was read as ALDH1A1 inh -4%.
